# Columns and labels:
# Assay in all cases: PBM binding z-score (relative to random genomic background probes); higher = stronger binding; sequences stand for … in GC…GCGATTGACAGCGTAGAATGAAGG
# [1] = tested on: PPARg:RXRa DBDmut IVT, anti-RXR (DBD mutation: RXRa K156A/R161A, NR concentration 270 nM, RXRa partner concentration 90 nM)
# How it was run: (§1)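 Custom Agilent 4×180K protein-binding microarrays carried double-stranded probes, each with a 34-nt variable region. These regions held direct-repeat seeds, single-nucleotide variants, half-site ablations and random human genomic background sequences. Ligand-free nuclear receptor dimers were incubated on the arrays for 1 h, antibodies against each partner (one per run) detected binding, and scanned fluorescence was regression-normalized. Binding z-scores take the random background probes as reference.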
# [2] = tested on: PPARg:RXRa IVT, anti-PPARg (NR concentration 270 nM, RXRa partner concentration 90 nM)
# How it was run: as §1
# [3] = tested on: PPARg DBDmut:RXRa IVT, anti-PPARg (DBD mutation: PPARg1 K132A/R137A, NR concentration 270 nM, RXRa partner concentration 90 nM)
# How it was run: as §1
# [4] = tested on: PPARg DBDmut IVT, anti-PPARg (DBD mutation: PPARg1 K132A/R137A, NR concentration 270 nM)
# How it was run: as §1
# [5] = tested on: PPARg homodimer (NR concentration 180 nM)
# How it was run: as §1
# [6] = tested on: PXR:RXRa (NR concentration 270 nM, RXRa partner concentration 90 nM)
# How it was run: as §1
# [7] = tested on: PXR homodimer (NR concentration 270 nM)
# How it was run: as §1
# [8] = tested on: RARa:RXR (NR concentration 270 nM, RXRa partner concentration 90 nM)
# How it was run: as §1
# [9] = tested on: RARa homodimer (NR concentration 270 nM)
# How it was run: as §1
# [10] = tested on: RARb:RXRa (NR concentration 270 nM, RXRa partner concentration 90 nM)
# How it was run: as §1
Sequence,PBM binding z-score [1],PBM binding z-score [2],PBM binding z-score [3],PBM binding z-score [4],PBM binding z-score [5],PBM binding z-score [6],PBM binding z-score [7],PBM binding z-score [8],PBM binding z-score [9],PBM binding z-score [10]
TCGAGTAGGTTAGTCCGGGCATTCAGCCAACATA,1.83,1.17,-0.501,-0.393,-0.627,-0.337,-0.362,-0.0826,-1.14,0.232
TCGAGTAGGTTACCAATTGGGCATTCAGCTTTCT,3.77,2.73,-0.446,-0.0338,-0.44,0.0575,-0.745,0.253,-0.895,0.606
TCATATAGGTAAACAGGTGAAAGACCGTAAGTTA,4.76,4.63,1.09,1.03,1.16,0.687,0.35,1.22,1.07,0.77
CGTAGTTGGTCAGGAGGTCACACACCGGATATGA,1.51,3.49,0.964,0.266,4.08,4.4,1.55,4.87,1.81,3.54
CTACCAAGGTGAACAAAGTCGTTGATTACTATTC,2.31,2.45,0.74,0.992,0.58,0.262,0.0608,0.544,0.222,1.42
CGTCCAAGGTCAATGCTAGGTCAGTGCAAGCATT,3.46,3.77,-0.816,-0.276,4.69,4.69,1.57,5.52,1.48,5.25
GCAGACAGGTGAAACGCAGGTAAATCAGGGTGGC,0.287,0.429,-0.773,-1.02,-0.379,-0.152,-0.443,0.514,-0.404,0.472
ATCTCTAGGTAAAAGTTCGGTGAATCCCGAGGAT,2.29,2.74,1.06,1.26,0.445,0.402,0.883,0.471,0.857,0.906
TCTCGGAGGACACGAAGGGTCAGAGCTCGACATC,1.38,0.541,-0.0647,-1.25,0.446,1.66,-0.67,2.31,-0.314,3.14
CATACAGTGTCAGCTAGGCCAGAGTAGGGACGGC,-0.0696,0.608,0.171,-0.0038,-0.0558,-0.453,-0.457,-0.228,0.038,1.04
GCTATTAGTTCAAAGGGCAACCGAATGATTCTCG,0.957,1.81,0.146,0.19,2.2,3.21,1.29,4.32,1.11,3.3
CCTATTAGTTGACAATAAGGGCAACCGAAGCTCG,0.466,0.343,0.307,0.312,0.811,0.771,0.868,1.07,1.45,1.21
CCTATTAGTTGACCATAAGGACAACCGAAGCTCG,0.245,0.48,1.08,1.03,2.6,0.623,1.23,1.27,2.5,1.22
CCTACTGGGCCAAAAAGGTCAATGATGCCGATAA,3.37,4.64,0.0987,-0.775,2.6,3.47,0.909,3.89,0.262,4
TATACAGGGTCAAAAGCCAGAGTACGAATGTCGA,1.58,3.89,1.82,1.55,1.9,3.49,0.526,4.49,0.877,3.73
AATACAGGGGCATCGTAGGCCAGAGTACGCACAG,0.577,1.26,0.192,0.567,-0.0954,0.276,0.165,0.505,-0.245,1.48
ATCTCTAGGTAAGACTCAGTTTAGTGAAGAACGC,2.06,1.06,1.01,0.79,0.494,0.177,0.554,0.162,1.22,0.222
AGATCGAGGGCAATGAGTTGATAGCACGGGTGGC,2.97,2.42,0.184,-0.0429,0.453,1.53,3.29,0.437,0.369,2.12
ATATGTAGGTCACATCCGGGTCATTCAGGCTATG,8.71,8.92,2.83,2.12,3.45,5.25,2.96,5.31,0.84,4.34
ACTATTAGTTGACTTAGGGCAACTGATACGACGC,-0.0413,0.813,1.58,1.31,0.722,0.176,0.201,0.431,0.297,1.01
TCTGCTAGGTCCACGATGGTCAGCTAATCTGCTA,0.568,-0.114,-0.95,-0.628,-0.907,-0.483,-1.23,-0.477,-1.27,0.204
CGAACTAGGACAAGGACAGTGAATCTCCGCACGC,5.04,3.15,0.0656,0.471,0.000634,-0.249,-0.177,0.0939,-0.389,0.708
ATCGAAAGGTCGATGGTGAGTATACCCACCCGAA,-0.671,0.8,0.684,0.102,1.04,1.51,-0.361,2.18,0.322,3.03
CCGACTGGGGCCTAAGGTTACCATAAGCCAGCCC,-0.456,-0.247,-1.22,-1.84,0.088,0.127,-0.726,0.85,0.205,0.778

# From the supplement of paper PMC6555819
